This note sets out measurements from PubChem BioAssay (NCI).

Among the test systems are T-47D breast; BT-549 breast; MDA-MB-435 melanoma; SW-620 colon; MCF7 breast; HCT-116 colon; HCC-2998 colon; KM12 colon.
What all share (assay): NCI-60 one-dose screen, 48 h (100 = growth as untreated, 0 = no growth, -100 = all killed)
Common to all, as to details: 10 µM unless noted

Compounds without any hit were thinned out: in the full panel of roughly 83,000, 20% have a hit.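 A percent growth of 40 corresponds to 60% growth inhibition; 0 means no net growth; -100 means all cells died. Active threshold: below 10.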 Unmarked numbers belong to inactive results. Calls of active or inactive are those of the source.

For `c1ccc(-c2nc3ccccc3[nH]2)c(OCCCCCOc2ccccc2-c2nc3ccccc3[nH]2)c1`, the growth with T-47D breast is 111%; in the assay on BT-549 breast, 88.5%; in the assay with MDA-MB-435 melanoma it was 63.5%; in the assay on SW-620 colon, 18.5%; in the assay on MCF7 breast, 19.8%; in the assay with HCT-116 colon it was -10.4% (active). The growth in the assay on HCC-2998 colon was 92.2%; in the assay with KM12 colon, 98.6%.

`COc1cc(-c2cc(-c3ccc(Nc4nc(Nc5ccc(Cl)cc5)nc(Nc5ccc(Cl)cc5)n4)cc3)no2)cc(OC)c1OC`: the growth in the assay with T-47D breast was 45.9%; in the assay on BT-549 breast, 88.6%; in the assay with MDA-MB-435 melanoma, 71.5%; in the assay with SW-620 colon, 89.1%; in the assay on MCF7 breast, 49.4%; in the assay on HCT-116 colon, 66.2%. The growth in the assay on HCC-2998 colon is 61.3%; with KM12 colon, 83.8%.

As for `O=S(=O)(Nc1cc(F)cc(F)c1)c1ccc(-c2cnc(C3CC3)o2)cc1`, the growth is 29.8% in the assay with T-47D breast; 36.1% in the assay on BT-549 breast; -23.6% (active) in the assay on MDA-MB-435 melanoma; 17.2% with SW-620 colon; 14.3% with MCF7 breast; 19.1% in the assay with HCT-116 colon. Further, the growth was 67.3% in the assay on HCC-2998 colon and 19.2% in the assay with KM12 colon.

With `Cc1ccc2c(c1)=C/C(=C\c1cc(-c3ccccc3)[nH]c1O)C(=O)N=2`, the growth with T-47D breast is 40.2%; with BT-549 breast it was 29.9%; with MDA-MB-435 melanoma, -1.51% (active); in the assay on SW-620 colon, 32.8%; in the assay with MCF7 breast, 21.5%; in the assay on HCT-116 colon, 17.6%. The results for the growth in the assay on HCC-2998 colon and in the assay on KM12 colon were 56.6% and 28.3%, respectively.

In the case of `C=C1SC(=Nc2ccccc2Cl)N(C(=O)c2sc3ccccc3c2Cl)C1(C)C`, the growth with T-47D breast was 34.7%; with BT-549 breast, 85.2%; in the assay on MDA-MB-435 melanoma it was 99.1%; in the assay on SW-620 colon, 68%; with MCF7 breast, 21.2%; in the assay with HCT-116 colon it was 54%. The growth in the assay with HCC-2998 colon is 72.9%; in the assay on KM12 colon, 29%.

With `CCCCCCCCn1ccc2cc(NC(=O)CN3CCN(c4cc(C)nc(Cl)n4)CC3)ccc21`, the growth is 67.8% in the assay on T-47D breast; 75% in the assay on BT-549 breast; 84.1% with MDA-MB-435 melanoma; 95.3% with SW-620 colon; 75.4% with MCF7 breast; 79.2% with HCT-116 colon. Further, the results for the growth with HCC-2998 colon and with KM12 colon were 106% and 91.9%, respectively.

For `C=C(C)[C@@H]1CC[C@]2(C(=O)Nc3ccccn3)CC[C@]3(C)[C@H](CC[C@@H]4[C@@]5(C)CCCNC(C)(C)[C@@H]5CC[C@]43C)[C@@H]12`, the growth is 25.9% in the assay on T-47D breast; 25.7% in the assay with BT-549 breast; 2.12% (active) with MDA-MB-435 melanoma; -31.7% (active) in the assay on SW-620 colon; 8.22% (active) with MCF7 breast; -43.4% (active) with HCT-116 colon. Further, the growth in the assay with HCC-2998 colon was 5.09% (active); in the assay on KM12 colon, 10.6%.

Regarding `COc1ccc2c(c1)CC[C@@H]1[C@@H]2CC[C@]2(C)C3C(=CC(COC(C)=O)C4C(=O)N(c5ccc(Cl)cc5)C(=O)C43)C[C@@H]12` (stereo not given in full), the growth with T-47D breast was 105%; in the assay with BT-549 breast, 116%; with MDA-MB-435 melanoma, 111%; with SW-620 colon, 104%; in the assay with MCF7 breast, 108%; in the assay with HCT-116 colon, 85.2%. Also, the growth was 92.9% with HCC-2998 colon and 102% in the assay on KM12 colon.

In the case of `Cc1nc2ccccc2c(/C=C/c2ccc(F)cc2)c1C(=O)/C=C/c1ccccc1`, the growth with T-47D breast is 10.9%; with BT-549 breast, 30.7%; in the assay on MDA-MB-435 melanoma it was -9.7% (active); in the assay on SW-620 colon, -1.98% (active); with MCF7 breast, 11.4%; in the assay on HCT-116 colon, -69.9% (active). Also, the growth with HCC-2998 colon was 22%; with KM12 colon it was 11.9%.

As to `Cc1nc2sc(C(=O)Nc3cccc4ccccc34)c(N)c2cc1C(=O)c1ccccc1`, the growth in the assay on T-47D breast was 53.7%; with BT-549 breast, 15.2%; in the assay on MDA-MB-435 melanoma, -53% (active); in the assay on SW-620 colon it was 21.9%; with MCF7 breast, 17.9%; with HCT-116 colon, 11.3%. The growth with HCC-2998 colon is 10.3%; with KM12 colon, 19.1%.

As for `Clc1ccc2nn3c4ccccc4c(OCCN4CCOCC4)nc3c2c1`, the growth was 87.7% in the assay with T-47D breast; 97.8% in the assay with BT-549 breast; 103% in the assay on MDA-MB-435 melanoma; 88.1% in the assay on SW-620 colon; 83.4% in the assay on MCF7 breast; 88.7% in the assay on HCT-116 colon. Further, the growth in the assay on HCC-2998 colon is 107%; in the assay on KM12 colon it was 100%.

As to `C=C1C(=O)O[C@H]2[C@H]1CC/C(COC(=O)NCc1ccc(Cn3c(=O)sn(-c4ccccc4)c3=O)cc1)=C\CC[C@@]1(C)O[C@@H]21`, the growth with T-47D breast was 57.7%; in the assay with BT-549 breast, 51.3%; in the assay on MDA-MB-435 melanoma, 33.4%; in the assay with SW-620 colon, -13% (active); in the assay on MCF7 breast, 15.4%; in the assay on HCT-116 colon it was 5.85% (active). The values for the growth in the assay on HCC-2998 colon and with KM12 colon were 75.2% and 96.8%, respectively.

Regarding `Nc1cc(C(=O)O)cc(-n2c(O)c(C=C3N=c4ccccc4=N3)sc2=S)c1`, the growth was 95.2% in the assay on T-47D breast; 103% with BT-549 breast; 103% in the assay with MDA-MB-435 melanoma; 96.8% with SW-620 colon; 94.5% with MCF7 breast; 99.4% in the assay with HCT-116 colon. Also, the growth in the assay on HCC-2998 colon was 99.3%; with KM12 colon, 103%.

Turning to `COc1ccc(-c2cc(C(=O)N3N=C(c4ccc(N)cc4)CC3c3ccc(Cl)cc3)c3cc(OC)ccc3n2)cc1` (stereo not given), the growth is 66.7% in the assay with T-47D breast; 29.8% in the assay on BT-549 breast; 9.88% (active) with MDA-MB-435 melanoma; 35.5% with SW-620 colon; 38.6% in the assay with MCF7 breast; 1.85% (active) in the assay with HCT-116 colon. The growth is 83.3% in the assay on HCC-2998 colon and 52.3% in the assay with KM12 colon.

On to `CCN(CC)CCOc1ccc(C(=O)/C=C\c2ccc(Cl)cc2Cl)cc1`, for which the growth in the assay on T-47D breast is 29.9%; with BT-549 breast, 31.6%; with MDA-MB-435 melanoma, 27.3%; in the assay with SW-620 colon, -55.1% (active); in the assay on MCF7 breast it was -48.1% (active); with HCT-116 colon, -90.2% (active). Besides, the values for the growth with HCC-2998 colon and with KM12 colon were 24.2% and -43.2% (active), respectively.
